This note sets out measurements from PubChem BioAssay AID720619 (Broad Institute, 2013).

The nature of the assay: HT-29 colorectal cell cytotoxicity, late-stage follow-up, mechanism study for HRAS target identification, Alamar Blue fluorescence, several timepoints, dry powder (AID 720619). Conditions: HT-29 viability.
[1] abbreviates: 48 h, at 35 µM (top of the series).

SMILES strings stand for the structures. Records with an inconclusive call do not appear. The source made the active and inactive calls.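 Rule for the calls: active = toxic at all three exposure times, half-maximal drop reached within twice the top dose; inconclusive = exposure times disagree, or curves are weak, flat or poorly fitted; inactive = inactive at every exposure time.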

In the case of `CCC(=O)N(c1ccc(OC)c(Cl)c1)C(C(=O)NCCc1ccccc1)c1cccs1` (centres undefined), the activity, lower = more toxic was 32.2% (inactive) under setting [1] and 5.18% (8 h treatment, at 35 µM).

For `Cc1onc(C(=O)N2CCN(C(c3ccncc3)c3ccncc3)CC2)c1[N+](=O)[O-]`, the activity, lower = more toxic was 7.85% (inactive) under setting [1] and -3.11% (8 h treatment, at 35 µM).
